Compounds with a hit are over-represented: about 3.1% of the library has one in this group of screens.
ERb coact inh: blocks coactivator binding to human estrogen receptor beta | TR-FRET ER-beta LBD / SRC1-Cy5 peptide binding; receptor agonist-loaded with 1 µM estradiol | AID 633 | 86,000 tested, 1.3% active | inhibition, % at 25.6 µM | Q92731;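 active = compounds whose percent inhibition of the receptor-coactivator binding signal exceeds about 50% in the single-dose screen, limit read from the data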
ERa coact pot: enhances coactivator binding to human estrogen receptor alpha; 86,000 tested, 1.3% active; TR-FRET ERalpha-LBD/SRC-Cy5 coactivator binding, 2 h; 100 = basal binding, no effect; P03372; coactivator binding (% of control), % at 25.6 µM; in the data active = activity above about 200%;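 also: binding measured in presence of low estradiol as agonist stimulus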
Target sequence (P03372 whole entry, looked up, the tested form may be a part): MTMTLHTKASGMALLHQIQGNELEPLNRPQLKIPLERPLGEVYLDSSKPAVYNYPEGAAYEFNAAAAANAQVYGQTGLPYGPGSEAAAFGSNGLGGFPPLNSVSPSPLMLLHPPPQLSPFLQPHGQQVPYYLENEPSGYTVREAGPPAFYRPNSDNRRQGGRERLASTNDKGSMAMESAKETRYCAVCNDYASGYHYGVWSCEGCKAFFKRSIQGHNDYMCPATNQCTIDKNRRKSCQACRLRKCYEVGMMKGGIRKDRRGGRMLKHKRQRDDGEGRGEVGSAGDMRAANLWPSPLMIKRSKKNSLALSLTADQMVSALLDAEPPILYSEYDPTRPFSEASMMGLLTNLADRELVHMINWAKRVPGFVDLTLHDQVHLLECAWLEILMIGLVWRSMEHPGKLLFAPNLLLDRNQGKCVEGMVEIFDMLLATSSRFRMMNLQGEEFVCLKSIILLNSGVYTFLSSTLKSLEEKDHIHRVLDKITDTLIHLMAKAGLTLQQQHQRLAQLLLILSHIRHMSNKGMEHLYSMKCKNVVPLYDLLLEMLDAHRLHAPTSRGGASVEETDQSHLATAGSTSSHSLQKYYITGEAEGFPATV
CD11b adhes enh: increases human CD11b/CD18 adhesion to fibrinogen | K562 CD11b/CD18 adhesion to fibrinogen, ATPlite luminescence | activation, % at 10 µM | 93,000 tested, 0.07% active;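 active = 10 µM primary screen giving 50% or more activity, confirmed by 40% or more on retest at that dose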
ERa SRC1 inh: ER-alpha (human) coactivator binding inhibition | P03372 | TR-FRET ER-alpha LBD / SRC-1 peptide, estradiol-bound | inhibition, % at 25.6 µM | 86,000 tested, 1.7% active; in the data active = inhibition above about 50%
Mac1 fbg inh: inhibitors of human CD11b/CD18 binding to fibrinogen | P05107+P11215 | K562 CD11b/CD18 adhesion to fibrinogen, ATPlite luminescence; Mn2+ added to activate the integrin | inhibition, % at 10 µM | 93,000 tested, 0.54% active;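 active = primary inhibition of 50% or more at 10 µM, then 40% or more on retest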
Hits are given with their value; [ ] = dose if it differs, or a comment.

Screening Cc1cnc(C(=O)Nc2ccccc2-c2nnn(CC(=O)NC3CCCC3)n2)cn1 returned ERb coact inh inactive, ERa coact pot inactive, CD11b adhes enh inactive, ERa SRC1 inh inactive and Mac1 fbg inh inactive.
N=C1C(c2ccccc2)=C(O)C2CCc3ccccc3N12 (centres undefined) was read as ERb coact inh inactive, ERa coact pot inactive, CD11b adhes enh inactive, ERa SRC1 inh 58[fluorescence artefact?] and Mac1 fbg inh inactive.
Screening Cc1ccccc1NCCNc1ccccc1C returned ERb coact inh inactive, ERa coact pot inactive, CD11b adhes enh inactive, ERa SRC1 inh inactive and Mac1 fbg inh inactive.
`O=C(N/N=C/c1cccs1)/C(=C/c1ccccc1)NC(=O)c1ccccc1` gave CD11b adhes enh inactive and Mac1 fbg inh inactive.
Screening CCN(CC)C(=O)Cn1nc(C)c2ccccc2c1=O returned ERb coact inh inactive, ERa coact pot inactive, CD11b adhes enh inactive, ERa SRC1 inh inactive and Mac1 fbg inh inactive.
`Cc1ccnc2nc(C(=O)Nc3ccc4c(c3)OCO4)nn12` gave CD11b adhes enh inactive and Mac1 fbg inh inactive.
CN(C(=O)COC(=O)CCc1c[nH]c2ccccc12)C(c1ccccc1)c1ccccc1 was read as CD11b adhes enh inactive and Mac1 fbg inh inactive.
`Cc1ccc(C)c2c1[nH]c1ccc([N+](=O)[O-])cc12` gave ERb coact inh inactive, ERa coact pot inactive, CD11b adhes enh inactive, ERa SRC1 inh inactive and Mac1 fbg inh inactive.
`Cc1nnc2n(-c3ccc(Cl)cc3)c(=O)c3c4c(sc3n12)CN(C)CC4` gave ERb coact inh inactive, ERa coact pot inactive, CD11b adhes enh inactive, ERa SRC1 inh inactive and Mac1 fbg inh inactive.
`Cc1cn(Cc2ccccc2)c(=O)[nH]c1=O` gave ERb coact inh inactive, ERa coact pot inactive, CD11b adhes enh inactive, ERa SRC1 inh inactive and Mac1 fbg inh inactive.
FC(F)(F)c1ccc(N=Cc2sc(N3CCOCC3)nc2-c2ccccc2)cc1 was read as CD11b adhes enh inactive and Mac1 fbg inh inactive.
O=C(N/N=C/c1ccc(O)c(O)c1O)/C(=C/c1ccc([N+](=O)[O-])cc1)NC(=O)c1ccccc1 was read as ERb coact inh 71[fluorescence artefact?], ERa coact pot inactive, CD11b adhes enh inactive, ERa SRC1 inh 89[fluorescence artefact?] and Mac1 fbg inh inactive.
For O=C(Nc1cccc(-c2nc3ccccc3[nH]2)c1)c1cccc(NC(=O)c2ccco2)c1 the results were ERb coact inh 68[fluorescence artefact?], ERa coact pot inactive, CD11b adhes enh inactive, ERa SRC1 inh 70[fluorescence artefact?] and Mac1 fbg inh inactive.
For O=C(Cc1ccc(Br)cc1)c1ccc(O)cc1O the results were CD11b adhes enh inactive and Mac1 fbg inh 78.
`CCc1ccccc1NS(=O)(=O)c1ccc2[nH]cc(C(=O)NCC3CCCO3)c(=O)c2c1` (centres undefined) gave ERb coact inh inactive, ERa coact pot inactive and ERa SRC1 inh 65.
O=C(c1ccco1)N1CCN(C(=O)c2cc(-c3ccccn3)nc3ccc(Cl)cc23)CC1 was read as ERb coact inh 54[fluorescence artefact?], ERa coact pot inactive, CD11b adhes enh inactive, ERa SRC1 inh 64[fluorescence artefact?] and Mac1 fbg inh inactive.
Cc1cccc(Nc2nnc(SCC(=O)N(C)C3CCS(=O)(=O)C3)s2)c1C (centres undefined) was read as CD11b adhes enh inactive and Mac1 fbg inh inactive.
Cc1nc2sccn2c1-c1nc(C2CC2)c(C(=O)c2ccc3c(c2)NC(=O)CO3)s1 was read as ERb coact inh 53[fluorescence artefact?], ERa coact pot inactive and ERa SRC1 inh 61.
Screening O=C(O)c1cc(-c2ccco2)nc2ccc(Br)cc12 returned ERb coact inh 61, ERa coact pot inactive, CD11b adhes enh inactive, ERa SRC1 inh 64 and Mac1 fbg inh inactive.
Screening O=C(Cn1nnc(-c2ccccc2NC(=O)c2ccccc2F)n1)NCc1ccco1 returned ERb coact inh inactive, ERa coact pot inactive, CD11b adhes enh inactive, ERa SRC1 inh inactive and Mac1 fbg inh inactive.
`CN1CCN(C(=O)C2CCC(CNS(=O)(=O)c3cccc4cccnc34)CC2)CC1` (centres undefined) gave ERb coact inh inactive, ERa coact pot inactive, CD11b adhes enh inactive, ERa SRC1 inh inactive and Mac1 fbg inh inactive.
Screening CN(C)CCNc1oc(-c2cccc(Cl)c2)nc1C#N returned ERb coact inh inactive, ERa coact pot inactive, CD11b adhes enh inactive, ERa SRC1 inh inactive and Mac1 fbg inh inactive.

Screening results from PubChem.
